The list is not random: actives were taken first. Their share in the collection is about 2.3%.
A549 viability: Nrf2 qHTS screen for inhibitors: counterscreen for cytotoxicity; 390,000 tested, 0.16% active; A549 ARE-Fluc cells, CellTiter-Fluor viability, 18-24 h; Potency, µM (highest dose often 46 µM), actives largely listed as inhibitors
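Cytotoxicity counterscreen: CellTiter-Fluor fluorescence was measured in A549 ARE_Fluc cells after 18-24 h of compound exposure in a concentration series. The subsequent BugLite luminescent read reports ARE-luciferase activity.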
Giardia kill: Small Molecules that selectively kill Giardia lamblia: qHTS; Giardia lamblia trophozoite viability; activity change, % at 7.66 µM, hits read low; 340,000 tested, 0.15% active; in the data active = activity change below about -80%; inconclusive = between about -30% and that limit;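 also: parasites exposed to compound for two days anaerobically before the ATP read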
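Killing of trophozoites was scored by loss of ATP luminescence after a 48 hrs anaerobic exposure to compounds at 37 deg C, using 100 cells per well.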
Nrf2 block: Nrf2 qHTS screen for inhibitors; Potency, µM (top dose mostly 46 µM), actives largely listed as inhibitors; 360,000 tested, 2.1% active; A549 ARE-Fluc reporter, luciferase luminescence, 18-24 h; also: nearly all actives have a fitted effect of over 60% in size
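Quantitative HTS in A549 cells stably bearing an antioxidant response element-firefly luciferase construct. Inhibition of Nrf2-driven transcription was scored by luminescence after 18-24 h of compound exposure at 37 °C.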
mIDH1 inhibitor: qHTS for Inhibitors of mutant isocitrate dehydrogenase 1 (IDH1): qHTS; 390,000 tested, 0.093% active; IDH1-R132H enzyme, NADPH consumption, diaphorase/resazurin fluorescence; Potency, µM (titrated, usually from 76.6 µM), usual class: inhibitors; also: nearly all actives have a fitted effect of over 65% in size
Target sequence (O75874 whole entry R132H, stated change not applied): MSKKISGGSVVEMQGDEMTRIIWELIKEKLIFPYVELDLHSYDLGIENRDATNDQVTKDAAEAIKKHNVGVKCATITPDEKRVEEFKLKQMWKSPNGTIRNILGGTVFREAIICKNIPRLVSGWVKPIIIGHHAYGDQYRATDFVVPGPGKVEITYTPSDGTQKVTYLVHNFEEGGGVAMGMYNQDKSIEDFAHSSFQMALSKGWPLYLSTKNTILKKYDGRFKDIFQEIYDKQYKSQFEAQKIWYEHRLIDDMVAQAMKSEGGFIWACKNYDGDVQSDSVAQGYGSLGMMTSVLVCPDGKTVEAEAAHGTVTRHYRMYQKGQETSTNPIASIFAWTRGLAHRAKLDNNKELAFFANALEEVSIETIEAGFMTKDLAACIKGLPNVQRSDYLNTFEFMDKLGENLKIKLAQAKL
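IDH1-R132H (0.5 ug/mL) preincubated 30 min with compound, then NADPH (0.016 mM) and alpha-KG (2 mM) added; 80 min at RT, pH 7.5. Remaining NADPH coupled via diaphorase/resazurin to fluorescence (540/590 nm); concentration-response curves normalized to no-enzyme control.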
Anesthetic bind: qHTS Assay for Identification of Novel General Anesthetics; Potency, µM (top dose mostly 77.5 µM), most hits filed as inhibitors; apoferritin/1-aminoanthracene competitive binding, fluorescence; 350,000 tested, 0.074% active; AID 485281, 2010; Ferritin light chain (Equus caballus), P02791; also: nearly all actives have a fitted effect of over 20% in size
Target sequence (P02791 2-175 limits assumed): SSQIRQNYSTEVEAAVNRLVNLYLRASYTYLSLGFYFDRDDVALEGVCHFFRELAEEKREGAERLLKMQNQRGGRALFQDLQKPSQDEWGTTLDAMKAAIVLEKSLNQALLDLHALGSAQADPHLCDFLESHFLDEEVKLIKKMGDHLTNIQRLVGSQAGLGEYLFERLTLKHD
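In PBS, apoferritin at 10 uM is loaded with 1-AMA from a 50% saturated solution. After 10 min of compound exposure at ambient temperature, reduced 535 nm fluorescence indicates probe displacement.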
Nrf2 ARE act: qHTS of Nrf2 Activators | AREc32 ARE-luciferase reporter (MCF7-derived line), luminescence, 24 h | Potency, µM (highest dose often 46.1 µM), hits mostly activators | 410,000 tested, 0.31% active; also: nearly all actives have a fitted effect of over 65% in size
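ARE activation measured as luciferase luminescence (Steady-Glo, 30 min RT) in AREc32_Fluc cells after 24 hr compound exposure at 37 deg C, 5% CO2; cells seeded overnight at 1000/well in OPTI-MEM, 5% FBS.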
Hits are given with their value; i = inactive; ? = inconclusive; nt = no result given; [ ] = remark or other dose. Unless noted, calls follow the shape of the dose curve; as a rule, active = well fitted curve in the direction sought with a large enough effect; inconclusive = small, poorly fitted or top-dose-only effect, or another doubt; inactive = no such curve, though single readings can be large; an effect the other way counts as inactive or inconclusive.

SMILES	A549 viability	Giardia kill	Nrf2 block	mIDH1 inhibitor	Anesthetic bind	Nrf2 ARE act
CCOC(=O)C(=O)NC12CC3CC(CC(C3)C1)C2	i	i	?	i	?	i
Cc1cccc(C(=O)N(CCc2ccccc2)Cc2ccccc2)c1[N+](=O)[O-]	?	i	20.6µM	i	i	i
O=C(NCCSCc1ccccc1)c1ccc(C2SCC(=O)N2Cc2ccccc2)cc1 (configuration not stated)	i	i	10.3µM	i	i	i
COC(=O)c1ccc(NC(=O)CSc2ccc(-c3cccs3)nn2)cc1	i	nt	i	i	i	i
Cc1ccc(Cl)cc1Nc1sc(C(=O)c2ccccc2)c(N)c1S(=O)(=O)c1ccccc1	i	nt	?	i	i	i
CCc1cccc(NC(=O)C2CCCN(c3ncnc4onc(-c5ccc(F)cc5)c34)C2)c1 (configuration not stated)	i	nt	i	i	i	i
CN(C)c1nc(=NCc2cccs2)ss1	i	-81	i	i	nt	?
Cc1ccc(S(=O)(=O)Oc2ccc(/C=N/NC(=O)c3nn(C)cc3Cl)cc2)cc1	i	i	18µM	i	i	i
CCOC(=O)c1cc(-c2ccccc2)n(CC(=O)NCc2ccc(C)cc2)c1C	i	nt	nt	i	i	i
CCc1sc(-c2cc3cccc(OC)c3oc2=O)nc1-c1ccccc1	i	i	i	nt	nt	nt
CCn1c(CN2CCC(C)CC2)nc2cc(NC(=O)COc3ccc(Cl)c(C)c3)ccc21	?	nt	14.6µM	i	i	i
O=C(c1ccc2c(=O)n(Cc3ccc4c(c3)OCO4)c(=S)[nH]c2c1)N1CCN(Cc2ccccc2)CC1	i	i	?	nt	nt	nt
O=C(CSc1ccc(-c2cccs2)nn1)Nc1ccccc1	i	i	18µM	i	i	i
COc1cc(CN(C(=O)c2ccc(OC(C)C)cc2)c2ccccn2)cc(OC)c1OC	i	nt	5.2µM	i	i	i
COc1ccccc1NC(=O)c1ccc(-n2ccnc2)c([N+](=O)[O-])c1	i	i	?	i	i	i
Cc1ccc(NS(=O)(=O)c2ccc(-c3ccccc3)cc2)cc1C	i	nt	?	nt	nt	nt
CC1=C(C(=O)N2CCCCCC2)CC(CC(=O)NCc2ccco2)C(=O)N1Cc1ccccc1 (configuration not stated)	nt	nt	nt	nt	nt	i
O=C(Nc1cccc([N+](=O)[O-])c1)c1ccc(-c2ccccc2)cc1	i	i	i	i	i	i
Cc1cc(SCC(=O)N/N=C/c2ccccc2C(=O)O)c(C)cc1Br	i	i	i	i	i	i
CCOC(=O)N1CCN(S(=O)(=O)c2ccc(C(=O)NNc3nc4c(C)cc(C)cc4s3)cc2)CC1	i	i	?	i	i	i
CCO/C=N/Nc1nc(C(F)(F)F)nc2c1cnn2Cc1ccccc1	i	i	23µM	i	i	i
Cc1ccc(NC(=O)c2cccs2)cc1[N+](=O)[O-]	i	i	?	i	i	14µM
CN(C)/C=C/C(=O)c1cccc(Cl)c1	i	i	i	i	i	i
O=C(NCc1ccccc1Cl)c1ccc2c(c1)nnn2C1CCCC1	i	nt	?	i	i	i
CCSc1nn(CC(=O)Nc2ccc(C(=O)OC)cc2)c(N)c1S(=O)(=O)c1ccc(C)cc1	i	nt	23µM	i	i	i
SMILES	A549 viability	Giardia kill	Nrf2 block	mIDH1 inhibitor	Anesthetic bind	Nrf2 ARE act
COCOc1ccc(-c2ncc(OC)nc2NC(=O)c2ccsc2)cc1	nt	nt	nt	nt	nt	i
COc1cc(C(=S)N2CCC(C)CC2)ccc1O	nt	i	18µM	i	?	i
CC(=O)c1ccc(OCC(O)CN2CCN(S(=O)(=O)c3c(C)c(C)cc(C)c3C)CC2)cc1 (configuration not stated)	?	i	25.9µM	i	i	i
CCC(=O)NC(c1ccc(F)cc1)c1cc(Cl)c2cccnc2c1O (configuration not stated)	i	nt	?	nt	nt	nt
Cn1c(=O)n(C)c2cc(NC(=O)CCl)ccc21	?	i	18.4µM	i	i	?
O=C(O)c1ccc(N/N=C/C=C/c2ccc([N+](=O)[O-])o2)cc1	?	?	?	i	i	14µM
COc1cc(NC(=O)c2cc3ccccc3cc2OC)ccc1NC(=O)c1cccs1	i	i	5.2µM	i	i	i
COc1ccc(-n2nc([N+](=O)[O-])c(=NCCc3ccc(C)cc3)n2O)cc1	i	-93	?	i	i	i
Clc1ccc2c(c1)-n1cc(-c3ccccc3)nc1CO2	i	nt	?	i	i	i
Cc1ccccc1-c1ncnn1-c1sc2c(c1C#N)CCCCC2	i	nt	?	i	?	i
COc1cc(NC(=O)c2cccs2)ccc1NC(=O)Cc1ccccc1	i	i	?	i	i	i
COc1cc(/C=C2\SC(=O)N(c3ccccc3Cl)C2=O)cc([N+](=O)[O-])c1O	?	i	?	i	18µM	i
COc1ccc(Br)cc1C1NC(c2ccc3c(c2)OCO3)=CC(c2ccccc2O)N1 (configuration not stated)	i	i	?	nt	nt	nt
N#Cc1ccccc1NC(=S)NC(=O)c1cccs1	i	i	i	i	i	16µM
Cn1c(=O)c2c(nc(NCc3ccccc3)n2CCCc2ccccc2)n(C)c1=O	i	i	?	i	i	i
O=C(COC(=O)c1ccc2ncsc2c1)NC(=O)C1CCCCC1	i	i	?	nt	nt	nt
O=C1c2ccccc2NC(c2ccc(Br)s2)N1O (configuration not stated)	i	i	18.4µM	i	nt	i
Cc1c(Cl)cccc1NC(CC(=O)c1ccccc1)C(=O)O (configuration not stated)	i	i	i	i	i	16µM
CC(C)C[C@@H](COCc1cccc(C(F)(F)F)c1)N1CCN(C(=O)c2ccc(C(F)(F)F)cc2)CCC1=O	nt	nt	nt	nt	nt	i
COc1cccc(N2C(=O)c3ccccc3C2=O)n1	i	nt	i	nt	nt	nt
Cn1ncc2c(N3CCC(Cc4ccccc4)CC3)ncnc21	i	i	?	i	i	i
Cc1cccc(NC(=O)c2ccc([N+](=O)[O-])s2)n1	i	-89.0	i	i	i	i
CCOc1ccccc1NC(=O)CSc1nncc2ccccc12	i	i	23µM	i	i	i
